{
  "source": "ChEMBL document CHEMBL2218924",
  "about": "“A broad activity screen in support of a chemogenomic map for kinase signalling research and drug discovery” (Biochem J, 2013)",
  "key": {"[1]": {"biological_target": "T1, Ephrin type-A receptor 3 (Homo sapiens) (UniProt P29320)", "T1 sequence (whole entry)": "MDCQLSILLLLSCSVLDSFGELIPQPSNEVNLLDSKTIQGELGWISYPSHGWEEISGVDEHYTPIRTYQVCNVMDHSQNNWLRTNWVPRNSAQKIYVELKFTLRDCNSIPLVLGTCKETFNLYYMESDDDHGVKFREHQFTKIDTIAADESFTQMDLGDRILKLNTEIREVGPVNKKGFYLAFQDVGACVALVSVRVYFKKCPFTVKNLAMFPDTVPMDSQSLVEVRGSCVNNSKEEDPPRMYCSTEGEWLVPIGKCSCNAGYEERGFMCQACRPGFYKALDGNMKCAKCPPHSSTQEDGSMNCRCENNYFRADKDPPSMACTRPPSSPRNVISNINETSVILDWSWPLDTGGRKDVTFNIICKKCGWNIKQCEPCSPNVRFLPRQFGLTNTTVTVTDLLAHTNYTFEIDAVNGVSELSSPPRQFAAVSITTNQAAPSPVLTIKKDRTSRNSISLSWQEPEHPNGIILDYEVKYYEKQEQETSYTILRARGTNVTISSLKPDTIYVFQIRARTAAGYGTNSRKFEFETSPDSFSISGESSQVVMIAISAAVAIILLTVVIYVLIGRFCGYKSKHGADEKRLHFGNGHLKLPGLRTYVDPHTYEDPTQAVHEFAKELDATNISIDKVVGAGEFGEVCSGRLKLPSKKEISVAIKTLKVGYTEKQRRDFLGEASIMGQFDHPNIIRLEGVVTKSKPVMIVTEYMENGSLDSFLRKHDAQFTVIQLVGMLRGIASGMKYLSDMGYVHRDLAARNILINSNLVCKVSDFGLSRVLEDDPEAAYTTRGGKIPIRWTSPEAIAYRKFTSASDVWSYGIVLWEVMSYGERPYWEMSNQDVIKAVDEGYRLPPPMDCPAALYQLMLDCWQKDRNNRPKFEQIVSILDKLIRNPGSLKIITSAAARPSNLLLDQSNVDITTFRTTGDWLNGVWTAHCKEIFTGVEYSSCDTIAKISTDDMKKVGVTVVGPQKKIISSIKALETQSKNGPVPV", "settings": "at 10 µM"}, "[2]": {"biological_target": "Ephrin type-A receptor 4 (Homo sapiens) (UniProt P54764)", "sequence (P54764 whole entry)": "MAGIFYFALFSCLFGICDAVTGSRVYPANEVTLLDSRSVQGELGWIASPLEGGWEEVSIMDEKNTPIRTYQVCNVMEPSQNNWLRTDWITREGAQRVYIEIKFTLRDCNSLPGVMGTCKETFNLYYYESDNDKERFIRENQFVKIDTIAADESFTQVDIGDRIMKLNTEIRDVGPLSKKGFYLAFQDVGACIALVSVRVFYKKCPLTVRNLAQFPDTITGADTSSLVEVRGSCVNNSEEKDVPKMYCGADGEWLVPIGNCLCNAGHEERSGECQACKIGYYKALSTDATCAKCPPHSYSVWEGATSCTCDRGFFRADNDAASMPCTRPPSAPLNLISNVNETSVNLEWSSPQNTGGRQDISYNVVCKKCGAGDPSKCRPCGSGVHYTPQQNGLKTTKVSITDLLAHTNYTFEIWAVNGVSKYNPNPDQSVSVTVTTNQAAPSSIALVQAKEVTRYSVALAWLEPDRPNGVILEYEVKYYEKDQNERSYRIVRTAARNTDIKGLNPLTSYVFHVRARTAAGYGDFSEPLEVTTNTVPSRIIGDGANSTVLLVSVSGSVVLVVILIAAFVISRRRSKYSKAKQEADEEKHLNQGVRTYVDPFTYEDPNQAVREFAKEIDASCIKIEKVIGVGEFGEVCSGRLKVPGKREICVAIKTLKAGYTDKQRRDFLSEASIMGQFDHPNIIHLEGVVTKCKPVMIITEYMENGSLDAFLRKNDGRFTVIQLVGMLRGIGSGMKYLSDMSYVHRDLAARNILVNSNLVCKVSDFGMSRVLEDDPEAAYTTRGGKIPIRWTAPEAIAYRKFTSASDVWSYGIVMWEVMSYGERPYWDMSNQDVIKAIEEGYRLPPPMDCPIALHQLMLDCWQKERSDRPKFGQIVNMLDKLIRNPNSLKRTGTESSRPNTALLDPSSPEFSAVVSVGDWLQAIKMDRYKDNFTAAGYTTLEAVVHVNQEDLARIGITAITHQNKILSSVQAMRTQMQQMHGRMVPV", "settings": "at 1 µM"}, "[3]": {"biological_target": "Ephrin type-A receptor 4 (Homo sapiens) (UniProt P54764)", "settings": "at 10 µM"}, "[4]": {"biological_target": "Ephrin type-A receptor 5 (Homo sapiens) (UniProt P54756)", "sequence (P54756 whole entry)": "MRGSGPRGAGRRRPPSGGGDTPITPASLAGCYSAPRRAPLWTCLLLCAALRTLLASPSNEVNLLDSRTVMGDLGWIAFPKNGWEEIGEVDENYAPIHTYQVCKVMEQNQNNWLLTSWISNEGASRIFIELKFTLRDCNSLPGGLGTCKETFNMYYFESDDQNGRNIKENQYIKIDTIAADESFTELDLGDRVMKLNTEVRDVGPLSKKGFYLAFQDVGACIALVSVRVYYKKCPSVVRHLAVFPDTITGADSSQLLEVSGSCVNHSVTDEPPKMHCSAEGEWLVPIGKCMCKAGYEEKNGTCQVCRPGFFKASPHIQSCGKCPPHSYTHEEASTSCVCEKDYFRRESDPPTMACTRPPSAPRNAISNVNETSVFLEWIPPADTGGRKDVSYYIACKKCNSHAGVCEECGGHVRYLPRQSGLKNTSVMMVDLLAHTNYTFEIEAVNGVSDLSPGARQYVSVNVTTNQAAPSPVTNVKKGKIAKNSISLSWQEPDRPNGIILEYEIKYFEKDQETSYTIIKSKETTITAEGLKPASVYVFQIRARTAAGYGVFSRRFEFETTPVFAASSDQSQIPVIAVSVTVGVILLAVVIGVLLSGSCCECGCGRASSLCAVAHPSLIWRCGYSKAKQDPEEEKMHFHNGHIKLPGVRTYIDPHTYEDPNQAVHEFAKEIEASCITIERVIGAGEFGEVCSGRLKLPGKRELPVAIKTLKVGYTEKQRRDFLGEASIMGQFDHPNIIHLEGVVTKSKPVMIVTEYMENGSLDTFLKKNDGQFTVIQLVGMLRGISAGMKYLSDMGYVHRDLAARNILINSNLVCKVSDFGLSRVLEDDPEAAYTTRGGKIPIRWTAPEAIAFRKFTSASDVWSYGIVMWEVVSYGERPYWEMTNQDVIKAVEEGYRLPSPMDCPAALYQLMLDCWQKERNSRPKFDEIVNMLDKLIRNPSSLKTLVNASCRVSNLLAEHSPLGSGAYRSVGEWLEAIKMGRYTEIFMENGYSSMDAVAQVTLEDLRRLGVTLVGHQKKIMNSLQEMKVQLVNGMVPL", "settings": "at 1 µM"}, "[5]": {"biological_target": "Ephrin type-A receptor 5 (Homo sapiens) (UniProt P54756)", "settings": "at 10 µM"}, "[6]": {"biological_target": "Ephrin type-A receptor 7 (Homo sapiens) (UniProt Q15375)", "sequence (Q15375 28-998 limits assumed)": "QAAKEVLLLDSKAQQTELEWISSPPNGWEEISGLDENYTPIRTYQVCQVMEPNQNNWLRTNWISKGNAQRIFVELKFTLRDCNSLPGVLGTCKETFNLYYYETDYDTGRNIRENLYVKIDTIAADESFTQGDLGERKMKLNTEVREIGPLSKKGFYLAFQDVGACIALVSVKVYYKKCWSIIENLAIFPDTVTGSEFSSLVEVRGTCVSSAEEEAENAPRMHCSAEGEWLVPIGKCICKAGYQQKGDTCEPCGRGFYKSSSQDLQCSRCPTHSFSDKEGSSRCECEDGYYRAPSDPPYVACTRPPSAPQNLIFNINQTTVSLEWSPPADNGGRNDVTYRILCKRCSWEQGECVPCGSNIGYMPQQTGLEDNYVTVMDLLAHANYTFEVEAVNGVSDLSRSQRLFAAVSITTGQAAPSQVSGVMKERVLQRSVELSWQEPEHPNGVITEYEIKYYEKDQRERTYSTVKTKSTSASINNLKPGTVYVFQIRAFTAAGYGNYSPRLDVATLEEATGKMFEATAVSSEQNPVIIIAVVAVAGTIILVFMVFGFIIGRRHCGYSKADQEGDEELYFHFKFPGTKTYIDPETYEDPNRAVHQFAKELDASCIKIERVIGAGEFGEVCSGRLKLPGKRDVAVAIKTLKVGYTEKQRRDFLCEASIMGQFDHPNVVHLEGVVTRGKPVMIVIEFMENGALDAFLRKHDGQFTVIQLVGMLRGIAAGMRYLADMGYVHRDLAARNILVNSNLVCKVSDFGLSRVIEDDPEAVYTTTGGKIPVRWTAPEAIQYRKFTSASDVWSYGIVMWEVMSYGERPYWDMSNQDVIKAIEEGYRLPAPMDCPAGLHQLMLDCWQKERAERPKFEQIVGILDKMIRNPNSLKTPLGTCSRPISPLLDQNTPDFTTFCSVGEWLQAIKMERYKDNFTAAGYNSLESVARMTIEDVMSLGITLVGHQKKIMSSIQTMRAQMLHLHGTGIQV", "settings": "at 1 µM"}, "[7]": {"biological_target": "Ephrin type-A receptor 7 (Homo sapiens) (UniProt Q15375)", "settings": "at 10 µM"}, "[8]": {"biological_target": "T2, Ephrin type-A receptor 8 (Homo sapiens) (UniProt P29322)", "T2 sequence (whole entry)": "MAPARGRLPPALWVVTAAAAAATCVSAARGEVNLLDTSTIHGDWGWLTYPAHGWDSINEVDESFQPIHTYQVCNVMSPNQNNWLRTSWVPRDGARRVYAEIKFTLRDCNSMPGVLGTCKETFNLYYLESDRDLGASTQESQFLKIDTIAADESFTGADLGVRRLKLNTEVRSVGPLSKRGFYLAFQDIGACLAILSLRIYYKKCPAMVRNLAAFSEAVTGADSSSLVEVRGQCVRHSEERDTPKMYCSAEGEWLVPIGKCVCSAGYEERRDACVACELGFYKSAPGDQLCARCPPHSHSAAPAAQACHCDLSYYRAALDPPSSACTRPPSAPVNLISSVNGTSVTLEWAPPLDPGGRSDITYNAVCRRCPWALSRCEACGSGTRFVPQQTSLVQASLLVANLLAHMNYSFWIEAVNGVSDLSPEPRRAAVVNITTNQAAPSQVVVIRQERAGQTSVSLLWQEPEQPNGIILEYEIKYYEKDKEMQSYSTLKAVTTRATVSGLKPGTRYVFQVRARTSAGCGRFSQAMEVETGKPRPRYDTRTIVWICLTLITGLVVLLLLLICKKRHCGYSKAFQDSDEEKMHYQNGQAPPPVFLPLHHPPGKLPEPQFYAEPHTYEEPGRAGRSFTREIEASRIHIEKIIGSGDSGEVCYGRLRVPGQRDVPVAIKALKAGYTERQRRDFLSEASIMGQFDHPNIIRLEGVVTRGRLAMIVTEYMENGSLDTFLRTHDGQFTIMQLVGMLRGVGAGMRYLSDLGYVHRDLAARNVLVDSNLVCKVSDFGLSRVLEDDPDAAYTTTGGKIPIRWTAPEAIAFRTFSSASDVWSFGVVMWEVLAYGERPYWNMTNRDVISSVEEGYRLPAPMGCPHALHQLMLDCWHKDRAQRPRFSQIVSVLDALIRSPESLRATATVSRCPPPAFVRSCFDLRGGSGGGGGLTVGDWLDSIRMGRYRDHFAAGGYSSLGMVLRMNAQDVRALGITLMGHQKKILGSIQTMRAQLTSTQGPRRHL", "settings": "at 1 µM"}, "[9]": {"biological_target": "T2, Ephrin type-A receptor 8 (Homo sapiens)", "settings": "at 10 µM"}, "[10]": {"biological_target": "T3, Ephrin type-B receptor 1 (Homo sapiens) (UniProt P54762)", "T3 sequence (whole entry)": "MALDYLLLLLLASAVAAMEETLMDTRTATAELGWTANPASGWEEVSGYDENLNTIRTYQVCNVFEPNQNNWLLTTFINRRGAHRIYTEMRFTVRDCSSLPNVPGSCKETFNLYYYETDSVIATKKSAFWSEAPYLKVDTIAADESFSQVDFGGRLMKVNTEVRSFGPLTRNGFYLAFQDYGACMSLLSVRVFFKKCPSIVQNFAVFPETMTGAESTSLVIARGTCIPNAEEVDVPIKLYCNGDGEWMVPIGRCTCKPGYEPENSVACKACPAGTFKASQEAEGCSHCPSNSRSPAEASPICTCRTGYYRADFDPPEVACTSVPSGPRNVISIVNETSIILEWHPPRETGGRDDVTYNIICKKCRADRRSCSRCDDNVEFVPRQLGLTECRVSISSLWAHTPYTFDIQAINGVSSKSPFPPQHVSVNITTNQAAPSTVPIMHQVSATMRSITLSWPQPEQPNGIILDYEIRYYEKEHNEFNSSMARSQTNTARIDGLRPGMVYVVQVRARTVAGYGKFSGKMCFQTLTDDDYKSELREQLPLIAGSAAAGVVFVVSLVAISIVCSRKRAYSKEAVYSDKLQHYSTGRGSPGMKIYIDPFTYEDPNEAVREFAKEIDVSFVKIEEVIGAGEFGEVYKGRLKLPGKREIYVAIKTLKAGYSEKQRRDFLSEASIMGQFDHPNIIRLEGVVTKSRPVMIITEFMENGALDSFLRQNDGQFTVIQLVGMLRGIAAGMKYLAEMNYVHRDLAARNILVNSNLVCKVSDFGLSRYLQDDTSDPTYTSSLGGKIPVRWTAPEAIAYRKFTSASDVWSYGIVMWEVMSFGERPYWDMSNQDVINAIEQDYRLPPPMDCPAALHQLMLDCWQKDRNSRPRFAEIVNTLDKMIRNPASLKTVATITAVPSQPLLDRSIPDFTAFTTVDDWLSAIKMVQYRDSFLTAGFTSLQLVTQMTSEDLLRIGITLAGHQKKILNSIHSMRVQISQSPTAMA", "settings": "at 1 µM"}},
  "data": [
    {"smiles": "NC(=O)c1ccc2[nH]c(-c3ccc(Oc4ccc(Cl)cc4)cc3)nc2c1", "values": [
      {"measurement": "residual activity", "setting": "[1]", "value": 111, "unit": "%"},
      {"measurement": "residual activity", "setting": "[2]", "value": 112, "unit": "%"},
      {"measurement": "residual activity", "setting": "[3]", "value": 104, "unit": "%"},
      {"measurement": "residual activity", "setting": "[4]", "value": 114, "unit": "%"},
      {"measurement": "residual activity", "setting": "[5]", "value": 103, "unit": "%"},
      {"measurement": "residual activity", "setting": "[6]", "value": 94, "unit": "%"},
      {"measurement": "residual activity", "setting": "[7]", "value": 81, "unit": "%"},
      {"measurement": "residual activity", "setting": "[8]", "value": 94, "unit": "%"},
      {"measurement": "residual activity", "setting": "[9]", "value": 96, "unit": "%"},
      {"measurement": "residual activity", "setting": "[10]", "value": 95, "unit": "%"}
    ]}
  ]
}
